Results published in PubChem BioAssay (NCI).
Compounds without any hit were thinned out: in the full panel of roughly 83,000, 20% have a hit.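 A percent growth of 40 corresponds to 60% growth inhibition; 0 means no net growth; -100 means all cells died. Active threshold: below 10.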 Values without a mark were called inactive. The source made the active and inactive calls.

System: IGROV1 ovarian
Test: NCI-60 one-dose screen, 48 h (100 = growth as untreated, 0 = no growth, -100 = all killed)
Conditions: 10 µM unless noted
Protocol: Growth inhibition of the IGROV1 human tumor cell line is measured as a screen for anti-cancer activity. Cells are grown in 96 well plates and exposed to the test compound for 48 hours. Compounds are tested at a single concentration, which is 10^-5 M for most compounds. The reported endpoint is percent growth (GI% or GIPRCNT), where numbers from 0 - 100% represent growth inhibition, and numbers from -100% - 0 represent cell death. For example, a value of 40 represents 60% growth inhibition. A value of 0 means no net growth occurred over the course of the experiment. A value of -40 indicates 40% of cells at the beginning of the experiment died by the end of the experiment. A value of -100 means all cells are dead at the end of the experiment.
NCI-60 Human Tumor Cell Lines Screen was performed using the standard one-dose NCI protocol, which is described in more detail at https://dtp.cancer.gov/discovery_development/nci-60/default.htm.
Compounds with GIPRCNT values below 10 were considered active. Activity score was based on GIPRCNT using the following formula: […]
Score is 0 for GIPRCNT values of 100 or above, 50 for GIPRCNT values of 0, and 100 for GIPRCNT values of -100.

Compound | growth
NCCCNc1nc2ccccc2c2c(=O)c3cc(F)cc(Cl)c3sc12 | 80%
Cn1cc(-c2ccc3cc(-c4ccc(CC(=O)Nc5cc(C(C)(C)C)nn5C)cc4)cnc3c2)cn1 | -1.22% (active)
CCCCn1c(=O)c(-c2cc(-c3ccc(Cl)cc3)nc(-c3ccc(Cl)cc3)c2)cc2cc(Cl)ccc21 | 103%
O=[N+]([O-])c1ccc(Oc2nc(Nc3ccc(O[C@H]4CO[C@H]5[C@@H]4OC[C@@H]5O)c(Cl)c3)ncc2F)c(Cl)c1 | -13% (active)
CN1CCN(Cc2ccc(NC(=O)c3cncc(C#Cc4cnccc4C#N)c3)cc2C(F)(F)F)CC1 | 67.2%
COc1ccc(C(=O)/C=C/c2sc(Cl)nc2Cl)cc1 | 11.1%
CCOC(=O)C1=C(N)Oc2c(sc3c(CC)cccc23)C1c1ccc(F)cc1 (stereo not given) | 29.3%
Cc1ccc2sc3c(NCCN)nc4ccccc4c3c(=O)c2c1 | 72.4%
C=C1C(=O)O[C@H]2[C@H]1CC/C(COC(=O)CCC(=O)NCCOCCOCC(=O)Nc1ccc(OC)c(C(N)=O)c1O)=C\CC[C@@]1(C)O[C@@H]21 | 59.2%
COc1ccc(C(=O)n2nc(-c3ccccc3)nc2N)cc1OC | 73.5%
COc1ccc(NC(=O)n2nc(/C=C\c3ccc(O)c(OC)c3)cc2/C=C\c2ccc(O)c(OC)c2)cc1 | 34.4%
COc1ccc(-c2[nH]c3ccc(OC)cc3c2/C=C(\C#N)S(=O)(=O)c2ccccc2)cc1 | 48.6%
CCC(=O)Nc1ccc(-c2nc(-c3cccc(OC)c3)c(-c3ccnc(Br)c3)[nH]2)cc1 | 81%
NC1CCN(c2nc(Nc3cccc(C(F)(F)F)c3)c3c(=O)[nH]ccc3n2)CC1 | -46.2% (active)
O=c1c2cc(F)ccc2sc2c(NCCCNCCO)nc3ccccc3c12 | 22.4%
CC1=C(SCCC(=O)OC(C[Se]C2=C(C)C(=O)c3ccccc3C2=O)C(=O)NC(C)(C)C)C(=O)c2ccccc2C1=O (stereo not given) | -27.9% (active)
CCOC(=O)NCCc1ccccc1 | 85.3%
CN(C)CC#Cc1ccc2ncc(C#N)c(Nc3ccc(F)c(Cl)c3)c2c1 | 3.51% (active)
O=CN(SSN(C=O)C1CCCCC1)C1CCCCC1 | 100%
C=C(C)[C@@H]1CC[C@]2(N=C=O)CC[C@]3(C)[C@H](CC[C@@H]4[C@@]5(C)Cc6c([nH]c7ccccc67)C(C)(C)[C@@H]5CC[C@]43C)[C@@H]12 | 84.3%

Compound | growth
O=C(Nn1c(NCC(=O)N2c3ccccc3Sc3ccccc32)nnc1-c1ccc(O)cc1)c1ccccc1 | 102%
CCc1cccc2c3c(sc12)C(c1ccc(Cl)cc1)C(C#N)=C(N)O3 (stereo not given) | 30.2%
C[C@]12CC[C@@H]3c4cc(OC(F)F)c(OS(N)(=O)=O)cc4CC[C@H]3[C@@H]1CC[C@@H]2O | 34.5%
COc1ccc(/C=N/Nc2cc(=O)[nH]c3ccc(Cl)cc23)cc1 | 75.7%
Cc1nc(NC(=O)COc2ccc(/C=C3\Cc4ccc(Cl)cc4C3=O)cc2)sc1C | -69.8% (active)
O=C1c2cccc3cccc(c23)C(=O)N1Nc1nc(N2CCOCC2)nc(N2CCN(c3ccccc3)CC2)n1 | 32.9%
C[C@H](C(=O)Nc1ccc(S(N)(=O)=O)cc1)S(=O)(=O)c1ccccc1 | 98.9%
Cc1ccc(/C=C(\C#N)n2nc3cccc(F)c3n2)cc1 | 90.9%
O=C1NC(=O)C(Cn2cnc3ccccc32)N1 (stereo not given) | 105%
CC(=O)CC(c1ccccc1)c1c(C)[nH]c2ccccc12 (stereo not given) | 91.5%
C#Cc1cccc(NC(=O)c2ccc(NC(=O)C=C)cc2)c1 | 70.9% [8.25 µM]
CC(=O)Oc1ccccc1C(=O)N=C1[Se]CCCN1C(=O)c1ccccc1OC(C)=O | 11.7%
COC(=O)Nc1ccc(-c2nc(-c3cccc(OC)c3)c(-c3ccnc(Br)c3)[nH]2)cc1 | 72.5%
C=C(C)C1CCC2(C)OC2C1 (stereo not given) | 89.5%
O=C(Nc1ccc(Cl)cc1F)c1cc(Cl)ccc1O | 8.98% (active)
CN(C)CCNc1nc2ccccc2c2c(=O)c3cc(F)ccc3sc12 | 49%
CCOC(=O)c1[nH]c(C)c(C(=O)OCc2ccccc2C#N)c1C | 44.6%
Oc1c(I)cc(I)cc1CNCCCN(Cc1ccccn1)Cc1ccccn1 | -79.5% (active)
COc1ccc(/C=C(\C#N)n2nnc3c(F)cccc32)cc1 | 13.2%
COc1cc(C(=O)N2N=C(c3ccc(S(C)(=O)=O)cc3)CC2c2ccco2)cc(OC)c1OC (stereo not given) | -2.69% (active)
